According to PubChem BioAssay (NCI):
The panel holds about 83,000 compounds, 20% with a hit somewhere; the sample as a whole holds those more often.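 Values shown are percent growth following 48 h exposure of cells in 96-well plates to a single concentration of compound; below 10 was considered active.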 The source made the active and inactive calls.

What was measured:
Experiment in all cases: NCI-60 one-dose screen, 48 h (100 = growth as untreated, 0 = no growth, -100 = all killed)
Settings in all cases: 10 µM unless noted
EKVX NSCLC = tested on: EKVX NSCLC
SN12C renal = tested on: SN12C renal
UO-31 renal = tested on: UO-31 renal
TK-10 renal = tested on: TK-10 renal
ACHN renal = tested on: ACHN renal
A498 renal = tested on: A498 renal
CCRF-CEM leukemia = tested on: CCRF-CEM leukemia
MOLT-4 leukemia = tested on: MOLT-4 leukemia
SR leukemia = tested on: SR leukemia
CAKI-1 renal = tested on: CAKI-1 renal

Measured: growth

N[C@@H](CC/[N+]([O-])=N/O)C(=O)O
inactive: EKVX NSCLC 89.3% | SN12C renal 101% | UO-31 renal 94.9% | TK-10 renal 104% | ACHN renal 105% | A498 renal 111% | CCRF-CEM leukemia 105% | MOLT-4 leukemia 104% | SR leukemia 126%

CC(C)CCOc1ccc(-c2n[nH]c(C(F)(F)F)c2-c2cncc(C#N)c2)c(O)c1
active: EKVX NSCLC 3.52% | SN12C renal 3.81% | UO-31 renal 3.89% | ACHN renal 8.84% | A498 renal -25.5% | CCRF-CEM leukemia 6.67%
inactive: TK-10 renal 11.4% | MOLT-4 leukemia 23% | SR leukemia 33.7%

CC1=C(C(=O)OCC2CCN(C(=O)OC(C)(C)C)CC2)[C@H](c2cccc(Br)c2)C2=C(CC(C)(C)CC2=O)N1
active: MOLT-4 leukemia 4.54%
inactive: EKVX NSCLC 49.4% | SN12C renal 31.2% | UO-31 renal 31.2% | TK-10 renal 38.9% | ACHN renal 27.9% | A498 renal 49.5% | CCRF-CEM leukemia 17.9%

O=C1/C=C/[C@@H](O)[C@@H]2C[C@@H](O)C[C@H]2/C=C/CCCCO1
active: UO-31 renal 8.64% | A498 renal -25.5% | MOLT-4 leukemia 5.39%
inactive: EKVX NSCLC 20.6% | SN12C renal 45.3% | TK-10 renal 32.1% | ACHN renal 17.9% | SR leukemia 14.4%

COc1cc(CNC(=O)Cc2ccccc2)ccc1OCc1cn(-c2ccc(F)cc2)nn1
inactive: EKVX NSCLC 94.2% | SN12C renal 93.1% | UO-31 renal 80.7% | TK-10 renal 112% | ACHN renal 94.9% | CAKI-1 renal 91.2% | CCRF-CEM leukemia 100% | MOLT-4 leukemia 114% | SR leukemia 106%

Cc1c(C(=O)OCCO)cc(-c2ccc(Cl)cc2)n1-c1ccc(Cl)cc1Cl
inactive: EKVX NSCLC 63.8% | SN12C renal 61.1% | UO-31 renal 69.4% | TK-10 renal 101% | ACHN renal 71.4% | A498 renal 77.3% | CCRF-CEM leukemia 65.4% | MOLT-4 leukemia 49.8%

CN1C(=O)N(C)C2C1NN=c1s/c(=C\c3c[nH]c4ccccc34)c(=O)n12 (stereo not drawn)
inactive: EKVX NSCLC 51.7% | SN12C renal 35.4% | UO-31 renal 48% | TK-10 renal 86.4% | ACHN renal 32.5% | CAKI-1 renal 81.7% | CCRF-CEM leukemia 16.2% | MOLT-4 leukemia 14.9%
active: SR leukemia 8.78%

CN1CCN(Cc2ccc(C(=O)Nc3cncc(C#Cc4cnc(N)c5ccccc45)c3)cc2C(F)(F)F)CC1
active: EKVX NSCLC -8.85% | SN12C renal -81.7% | UO-31 renal -90.7% | TK-10 renal -70.1% | ACHN renal -76.1% | A498 renal -62.9% | CCRF-CEM leukemia 0.702% | MOLT-4 leukemia -30%

O=c1oc2ccc(Br)cc2c(=O)n1-c1ccc(I)cc1F
active: SN12C renal -1.37% | UO-31 renal 7.32% | TK-10 renal 7.64% | ACHN renal 3.46% | A498 renal -70.2% | CCRF-CEM leukemia 7.41% | MOLT-4 leukemia -26.3%
inactive: EKVX NSCLC 12.5%

CN1CCN(Cc2ccc(C(=O)Nc3cncc(C#Cc4cnc5cccnn45)c3)cc2C(F)(F)F)CC1
inactive: EKVX NSCLC 75% | SN12C renal 48.1% | UO-31 renal 21.5% | TK-10 renal 82.8% | ACHN renal 25.6% | A498 renal 11.3% | CCRF-CEM leukemia 32.6%

Nc1ccc(-c2nn3c(CCC(=O)c4nc5ncccc5[nH]4)nnc3s2)c(O)c1
inactive: EKVX NSCLC 98% | SN12C renal 87.8% | UO-31 renal 68.7% | TK-10 renal 144% | ACHN renal 90.5% | A498 renal 75.3% | CCRF-CEM leukemia 94.1% | MOLT-4 leukemia 82.8%

CN1C(=O)N(C)C2(c3ccccc3)n3c(s/c(=C\c4ccccc4)c3=O)=NNC12c1ccccc1 (stereo not drawn)
inactive: EKVX NSCLC 76.1% | SN12C renal 91.3% | UO-31 renal 74.9% | TK-10 renal 116% | ACHN renal 95% | CAKI-1 renal 84.5% | MOLT-4 leukemia 83% | SR leukemia 71.9%

CC(C)[C@H](NC(=O)Cn1cc(C(=O)O)nn1)C(=O)O
inactive: EKVX NSCLC 93.8% | SN12C renal 95.7% | UO-31 renal 88.7% | TK-10 renal 115% | CAKI-1 renal 89.4% | A498 renal 90.6% | CCRF-CEM leukemia 113% | MOLT-4 leukemia 96.7% | SR leukemia 101%

O=c1cc(-c2ccccc2)oc2cc(OCc3cn(Cc4ccc(F)cc4)nn3)cc(OCc3cn(Cc4ccc(F)cc4)nn3)c12
inactive: EKVX NSCLC 57.2% | SN12C renal 38.7% | TK-10 renal 37.1% | CAKI-1 renal 54.6% | A498 renal 30.8% | CCRF-CEM leukemia 77.5% | MOLT-4 leukemia 83.2% | SR leukemia 32.7%
active: UO-31 renal 3.64%

O=C(NN1C(=O)CSC1c1ccc(Cl)cc1)c1[nH]c2ccc(F)cc2c1-c1ccccc1 (stereo not drawn)
inactive: EKVX NSCLC 49.3% | SN12C renal 44.1% | UO-31 renal 36.3% | TK-10 renal 66.9% | CAKI-1 renal 32.1% | A498 renal 84.3% | CCRF-CEM leukemia 34.3% | MOLT-4 leukemia 34.1% | SR leukemia 48.9%

COC(=O)c1c2c(c(C)[n+]([O-])c1C)C(=O)C(NCc1ccc(Br)cc1)=CC2=O
active: SN12C renal 4.82%
inactive: EKVX NSCLC 31.8% | UO-31 renal 60.9% | TK-10 renal 84.4% | ACHN renal 32.6% | CCRF-CEM leukemia 34.3% | MOLT-4 leukemia 35% | SR leukemia 30.2%

Nc1cccc(Nc2cc(S(=O)(=O)O)c(N)c3c2C(=O)c2ccccc2C3=O)c1
inactive: EKVX NSCLC 85.1% | SN12C renal 99% | UO-31 renal 110% | TK-10 renal 107% | CAKI-1 renal 92.8% | A498 renal 102% | CCRF-CEM leukemia 101% | MOLT-4 leukemia 103% | SR leukemia 115%

COc1cc(C2CC(c3ccc(Nc4nc(NCCO)nc(N5CCOCC5)n4)cc3)=NN2c2cc(Cl)cc(Cl)c2)cc(OC)c1OC (stereo not drawn)
inactive: EKVX NSCLC 55.5% | SN12C renal 65.5% | UO-31 renal 42% | TK-10 renal 93.3% | A498 renal 52% | CCRF-CEM leukemia 48% | MOLT-4 leukemia 33.2% | SR leukemia 23.2%

S=C1CCCC(=S)N1
inactive: EKVX NSCLC 106% | SN12C renal 99.3% | UO-31 renal 87.8% | TK-10 renal 114% | CAKI-1 renal 93% | A498 renal 91.3% | CCRF-CEM leukemia 105% | MOLT-4 leukemia 107% | SR leukemia 114%

O=C1N=c2ccccc2=C1c1sc(=Nc2ccccc2)n(Nc2ccccc2)c1O
inactive: EKVX NSCLC 94.2% | SN12C renal 106% | UO-31 renal 81.4% | TK-10 renal 138% | ACHN renal 109% | CCRF-CEM leukemia 103% | MOLT-4 leukemia 99.3% | SR leukemia 99.2%

C#CCn1cc(C=C2C(=O)NC(=O)NC2=O)c2cc(Cl)ccc21
active: A498 renal -53.3%
inactive: EKVX NSCLC 90.9% | SN12C renal 81.3% | UO-31 renal 67.5% | TK-10 renal 118% | CAKI-1 renal 72% | CCRF-CEM leukemia 82.2%

O=c1oc2ccc(Br)cc2c(=O)n1-c1ccc(Br)cc1F
inactive: TK-10 renal 18.9%
active: EKVX NSCLC 3.25% | SN12C renal -1.73% | UO-31 renal -19.5% | CAKI-1 renal -10.6% | CCRF-CEM leukemia 9% | MOLT-4 leukemia -16.6% | SR leukemia 3.7%

COC(=O)c1ccc(NC(=O)CSc2nc3ccccc3c(=O)n2-c2ccccc2)cc1
inactive: EKVX NSCLC 117% | SN12C renal 104% | UO-31 renal 86.4% | TK-10 renal 103% | CAKI-1 renal 91.5% | A498 renal 96.7% | CCRF-CEM leukemia 92.8% | MOLT-4 leukemia 88% | SR leukemia 88.9%

CCCCOCc1cc(CN2CCN(C)CC2)c(O)c2ncccc12
inactive: EKVX NSCLC 38.4% | SN12C renal 62% | UO-31 renal 21.3% | A498 renal 70.1% | CCRF-CEM leukemia 31.8% | MOLT-4 leukemia 60.6% | SR leukemia 35.9%

CC[C@H](C)[C@@H](C(=O)OC)n1cc(CNC(=O)[C@@H](Cc2ccccc2)NC(=O)OCc2ccccc2)nn1
inactive: EKVX NSCLC 92.6% | SN12C renal 94.6% | UO-31 renal 76.7% | TK-10 renal 101% | A498 renal 83.3% | CCRF-CEM leukemia 85.1% | MOLT-4 leukemia 69.1% | SR leukemia 103%

COC(=O)[C@H](NC(=O)C1(C)CCC[C@]2(C)[C@H]3C[C@H]4C(C(C)C)=C[C@]3(CC[C@@H]12)[C@@H]1C(=O)CCC(=O)[C@@H]14)C(C)C (stereo partly drawn)
inactive: EKVX NSCLC 94.9% | SN12C renal 99.8% | UO-31 renal 90.7% | TK-10 renal 127% | CAKI-1 renal 88.4% | A498 renal 110% | MOLT-4 leukemia 102% | SR leukemia 89.7%

CCCC(=O)CC(C)=O.CCCC(=O)CC(C)=O.[Cu]
inactive: EKVX NSCLC 106% | SN12C renal 110% | UO-31 renal 102% | ACHN renal 105% | CAKI-1 renal 103% | CCRF-CEM leukemia 107% | MOLT-4 leukemia 99.2% | SR leukemia 85.6%

Cc1cc(Br)c(N)c(Br)c1
inactive: EKVX NSCLC 95.6% | SN12C renal 109% | UO-31 renal 102% | ACHN renal 99.1% | CAKI-1 renal 98% | A498 renal 84.1% | CCRF-CEM leukemia 103% | MOLT-4 leukemia 96.4% | SR leukemia 100%

Cc1cccc(NC(=O)c2sc3nc4c(cc3c2N)CCCC4)c1C
active: A498 renal 4.01% | CCRF-CEM leukemia 7.79%
inactive: EKVX NSCLC 45.4% | SN12C renal 38.9% | UO-31 renal 50.6% | TK-10 renal 65.4% | CAKI-1 renal 34.8% | MOLT-4 leukemia 19.3% | SR leukemia 34.7%

Nc1ccc(C2c3ccccc3Oc3ccccc32)cc1
inactive: EKVX NSCLC 86.3% | SN12C renal 98.5% | UO-31 renal 81.7% | ACHN renal 97.6% | CAKI-1 renal 87.2% | A498 renal 124% | CCRF-CEM leukemia 94.8% | MOLT-4 leukemia 83% | SR leukemia 97.8%

Cc1cccc2c(=O)c3c(sc12)c(NCCN)nc1ccccc13
active: EKVX NSCLC -0.232% | SN12C renal -75.8% | UO-31 renal -77.1% | TK-10 renal -73.7% | CAKI-1 renal -58.4% | CCRF-CEM leukemia -34.5% | MOLT-4 leukemia -59% | SR leukemia -28.3%
